Rows were chosen to be rich in hits. Some 3.5% of all compounds tested hit in one or more screens of this group.
MITF inh = MITF inhibitors, primary screen, biochemical, AlphaScreen, human. 650,000 compounds, 0.91% hits. Microphthalmia-associated transcription factor (Homo sapiens), O75030. inhibition, % at 2.6 µM. AlphaScreen MITF homodimerization, bead proximity signal; in the data active = inhibition above about 50%
GPR151 ag = activators of human GPR151, primary screen, cell-based, PathHunter beta-arrestin, luminescence; activation, % at 11.2 µM; 650,000 compounds, 1% hits; AID 1508602, 2020; PathHunter beta-arrestin GPR151 cells; in the data active = activation above about 4.9%
Target sequence (Q8TDV0 whole entry, looked up): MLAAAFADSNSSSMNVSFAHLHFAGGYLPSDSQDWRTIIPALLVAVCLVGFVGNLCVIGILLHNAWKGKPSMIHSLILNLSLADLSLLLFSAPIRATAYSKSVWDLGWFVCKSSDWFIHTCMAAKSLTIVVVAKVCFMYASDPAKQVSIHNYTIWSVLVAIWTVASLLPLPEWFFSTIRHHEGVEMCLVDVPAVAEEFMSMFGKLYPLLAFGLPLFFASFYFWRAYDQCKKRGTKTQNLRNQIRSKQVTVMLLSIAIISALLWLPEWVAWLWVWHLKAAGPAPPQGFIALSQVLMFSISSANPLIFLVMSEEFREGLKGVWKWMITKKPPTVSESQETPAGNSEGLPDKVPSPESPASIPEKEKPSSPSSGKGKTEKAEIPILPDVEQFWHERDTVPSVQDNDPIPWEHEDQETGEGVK
TEAD-YAP inh = TEAD-YAP interaction inhibition, primary screen, TEAD-YAP interaction inhibitor project, luminescence, HEK-TIYL cells. TEAD-Gal4/YAP UAS-luciferase luminescence. inhibition, % at 9.12 µM. 640,000 compounds, 1.4% hits. AID 1259422, 2018; in the data active = inhibition above about 32%
FBW7 activator = FBW7 E3 ligase activators, primary screen, biochemical, AlphaScreen, human; F-box/WD repeat-containing protein 7 (Homo sapiens), Q969H0; AlphaScreen FBW7–phospho-cyclin E peptide binding, activator screen; normalized activity (activation), % at 26.1 µM; 650,000 compounds, 0.13% hits; in the data active = normalized activity above about 1.9%;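 also: purified mutant Fbw7 with reduced substrate affinity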
Large screens that a line does not name were inactive.

Cc1ccccc1NC(=O)Cn1c(C)cc(=O)c2ccccc21	TEAD-YAP inh 39
Cc1ccc(CNCc2ccc(C)o2)cc1	none
CCCCNC(=O)C(=O)Nc1ccccc1OCC	FBW7 activator 2.3
O=C(Nc1cc(-c2ccccc2Oc2ccccc2F)ccn1)C1CCOC1 (stereo unspecified)	TEAD-YAP inh 37
COc1ccc(-c2cc3nc4c(c(NCCN)n3n2)CCC4)cc1OC	none
CCc1ccc(/C=C(\C#N)c2ccccn2)cc1	none
COc1ccc(CNc2cc(-c3cccc(C)c3)ncn2)cc1	none
O=C(O)CCNc1cc(N2CCCCC2)c2noc3c2c1C(=O)c1ccccc1-3	MITF inh 89
COc1cc(C(=S)N2CCCCC2)cc(OC)c1OC(=O)c1ccc(C)cc1	none
O=C(Cn1cnc2ccccc21)Nc1ccc(SC(F)F)cc1	TEAD-YAP inh 34
COc1ccc(-c2nc(NCCCN3CCCC3=O)c3ncn(C(C)C)c3n2)cn1	none
Cc1cccc(C(=O)Nc2sc3c(c2C(=O)O)CCCC3)c1	TEAD-YAP inh 69.9
COc1cc(N)c(Cl)cc1C(=O)OCC(=O)Nc1cc(C)on1	none
COc1cc(C(=O)N/N=C(\C)c2cccs2)cc(OC)c1OC	TEAD-YAP inh 54
O=C1NCCN(CCCc2ccccc2)C1CC(=O)N1CCCO1 (stereo unspecified)	none
CC(C)[C@@H]1NC(=O)[C@H]2CN(C(=O)c3cccs3)CCN2C1=O	none
COC(=O)CSc1nc(-c2ccco2)cc(C(F)(F)F)c1C#N	FBW7 activator 2.0
c1ccc(-c2cn3nc(-c4ccccc4)sc3n2)cc1	TEAD-YAP inh 44
COc1ccc(CCNC(=O)c2sc3ncnc(N4CCN(c5ccccn5)CC4)c3c2C)cc1OC	TEAD-YAP inh 69.8
O=c1c(O)cc([C@H]2Oc3cc(O)cc(O)c3C[C@H]2O)cc2c([C@H]3Oc4cc(O)cc(O)c4C[C@@H]3O)cc(O)c(O)c12	MITF inh 76
C#CCN1C(=O)C(O)(CC(=O)c2ccccc2[N+](=O)[O-])c2cc(Br)ccc21 (stereo unspecified)	none
Nc1c2ccccc2nc2ccccc12 (tested in a mixture with another compound)	TEAD-YAP inh 71.0
COCCCNC(=O)c1ccc2c(c1)NC(=O)C(CSCc1ccc(Cl)cc1)N2 (stereo unspecified)	none
O=S(=O)(c1ccc(F)cc1)N1CCN(C2CCCC2)CC1	none
COCCNC(=O)c1ccc2cncc(-c3ccsc3)c2n1	TEAD-YAP inh 78
CSc1nnc2c(n1)OC(c1ccco1)N(C(=O)c1ccccc1)c1ccccc1-2 (stereo unspecified)	TEAD-YAP inh 53
Cc1ccsc1/C=N\NC(=O)c1n[nH]c2c1CCCC2	TEAD-YAP inh 82
COc1ccc(-c2cc(C(F)(F)F)n3nc(C(N)=O)c(Cl)c3n2)cc1	none
Cc1csc(NC(=O)c2c(C(=O)O)cccc2[N+](=O)[O-])n1	none
CCOc1ccc(C(=O)Nc2cc(C)ccc2C)cc1	none
O=C(NCCN1CCOCC1)c1nn2c(C(F)(F)F)cc(-c3ccc(Br)o3)nc2c1Br	none
N#Cc1ccccc1OCC(=O)NC(=O)NC1CCCC1	TEAD-YAP inh 62
CCN(c1ncnc2c1c(-c1ccccc1)cn2-c1cccc(C(F)(F)F)c1)C1CCCCC1	none
O=C(CCC(=O)OCC(F)(F)F)NC1CC1	none
CCCn1ccc2c(OCC(=O)Nc3ccc(OC)c(OC)c3)cccc2c1=O	TEAD-YAP inh 38
COc1ccc(C2CC(c3ccccc3OC(F)F)Nc3ncnn32)cc1 (stereo unspecified)	none
COc1cc(Br)cc2c1OC1(C)CC2NC(=O)N1c1ccc(F)cc1 (stereo unspecified)	none
CC(C)[C@@H](CO)Nc1ccc2ncc(-c3ccsc3)n2n1	TEAD-YAP inh 32
OC(c1ccccc1)c1ccccn1 (stereo unspecified)	none
COc1ccc(N2C(=O)CC(Sc3nc(C)c4ccccc4n3)C2=O)cc1 (stereo unspecified)	TEAD-YAP inh 53
Cc1ccc(Cl)cc1N1CCN(C(=O)c2ccc3c(c2)NC(=O)CS3)CC1	TEAD-YAP inh 60.2
COc1ccc(-c2cn3cc(C)ccc3n2)cc1	TEAD-YAP inh 82
CNS(=O)(=O)c1ccc(NC(=O)/C=C/c2ccco2)cc1	none
O=C(CCn1cnc2ccccc2c1=O)N1CCN(Cc2csc(-c3ccccc3)n2)CC1	none
Cc1cc(C(=O)CCl)c(C)n1Cc1cccs1	none
O=C(Nc1nnc(C23CC4CC(CC(C4)C2)C3)s1)c1ccco1	FBW7 activator 1.9
COc1ccc(-n2nc(C(=O)NCC(=O)NCCCN3CCC(C)CC3)c3ccccc3c2=O)cc1OC	none
COc1ccc(N2CCN(CCN3CCCCC3)CC2)cc1	MITF inh 82
O=C(O)c1ccc2c(c1)C1C=CCC1C(c1ccncc1)N2 (stereo unspecified)	MITF inh 56
COc1cccc(C(=O)Nc2ccc(-c3ccccc3)cc2)c1	none
CCOc1ccc(S(=O)(=O)N(CC(=O)N2CCN(c3ccccc3)CC2)c2ccccc2)cc1	none
CC(C)n1cnc2c(Nc3ccc(N4CCOCC4)cc3)nc(Nc3nc4ccccc4n3C)nc21	TEAD-YAP inh 33
CCOc1ccc(/C=C2\C(=O)ON=C2c2ccc(Cl)cc2)cc1	MITF inh 59.3
C/C(CC(=O)Nc1ccccc1C)=N\NC(=O)C(=O)Nc1ccccc1C	FBW7 activator 2.0
NC(=O)c1cc(S(=O)(=O)Nc2cccc(Cl)c2)co1	none
CCOC(=O)C1=C(c2ccccc2)NC(=S)NC1c1ccco1 (stereo unspecified)	none
COc1cc(/C=C2/C(=O)ON=C2c2ccc(Cl)cc2)ccc1O	MITF inh 60.8
CCC(c1nnnn1C1CCCC1)N(CCCO)Cc1cc2cccc(C)c2[nH]c1=O (stereo unspecified)	none
O=C(CN1CCN(CC(=O)Nc2ccc(Cl)c(C(F)(F)F)c2)CC1)Nc1ccc(F)cc1	none
COc1cc(Cl)cc(/C=N/NC(=O)c2cccc(F)c2)c1O	TEAD-YAP inh 69.7
CC(C)SC1=NSC2=NC(=O)/C(=C\c3ccc([N+](=O)[O-])o3)C(=N)N21	MITF inh 72
CC(C)COc1ccc(C(=O)NCCC(=O)O)cc1	none
CCN(CC)c1ccc(NC(=O)c2ccc3c4c(cccc24)CC3)cc1	TEAD-YAP inh 50.8
C=CCN1/C(=C/c2cc[n+](C)cc2)Sc2ccccc21	TEAD-YAP inh 87
Oc1cccc2ccc(/C=C/c3ccc(Cl)cc3)nc12	TEAD-YAP inh 46.2
COc1cc(Cl)cc(/C=N\NC(=O)c2ccc3c(c2)OCO3)c1O	TEAD-YAP inh 73.9
COc1ccccc1C(=O)N/N=C/c1cccs1	none
